G9a inh: inhibitors of human histone lysine methyltransferase G9a. Q96KQ7. G9a H3K9 monomethylation, AlphaScreen, 2 h. Potency, µM (titrated, usually from 102 µM), for the others: top-dose activity, negative = inhibition, actives largely listed as inhibitors. actives 8.8% (n = 350,000). AID 504332; further: potency means the concentration at half of the fitted maximal effect; on the % scale 0 is the no-effect control and ±100 the full control effect; nearly all actives have a fitted effect of over 75% in size
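Chemiluminescent proximity detection of H3K9 monomethylation, read after 10 min bead incubation in the dark. Reaction: 20 nM G9a, 500 nM biotin-H3K9 peptide, 20 uM SAM cofactor, 2 h, room temperature, following 15 min enzyme-compound preincubation.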
JMJD2A Tudor: blocks the human JMJD2A Tudor domain; AlphaScreen JMJD2A-Tudor / H3K4me3 peptide binding; Potency, µM (doses to about 114 µM), without a hit: at the top dose activity change, negative = inhibition, usual class: inhibitors; actives 4.4% (n = 390,000); further: potency means the concentration at half of the fitted maximal effect; on the % scale 0 is the no-effect control and ±100 the full control effect; nearly all actives have a fitted effect of over 50% in size
PI5P4Ka inh: blocks human PI5P4K alpha kinase activity; P48426; PI5P4Kalpha enzyme, ADP-Glo luminescence, 60 min; active compounds read low; max response, %; actives 1.2% (n = 330,000); AID 652105; active means max response of -50% or lower; inconclusive means between -30% and -50%; inactive means -30% or higher; further: value at the top dose of about 77 µM; on the % scale 0 is the no-effect control and ±100 the full control effect
Target sequence (P48426 whole entry, looked up): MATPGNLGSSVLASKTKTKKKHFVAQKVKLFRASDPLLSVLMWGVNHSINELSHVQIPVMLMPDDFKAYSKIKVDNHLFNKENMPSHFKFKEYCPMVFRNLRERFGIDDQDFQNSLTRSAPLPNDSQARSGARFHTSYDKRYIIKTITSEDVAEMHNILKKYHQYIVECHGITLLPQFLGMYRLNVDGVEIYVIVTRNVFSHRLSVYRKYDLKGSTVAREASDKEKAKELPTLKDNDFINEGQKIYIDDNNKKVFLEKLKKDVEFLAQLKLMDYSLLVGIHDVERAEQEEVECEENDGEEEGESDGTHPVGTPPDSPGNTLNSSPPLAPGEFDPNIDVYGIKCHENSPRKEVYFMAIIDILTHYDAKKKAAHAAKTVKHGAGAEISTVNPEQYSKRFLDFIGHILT
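Human PI5P4Kalpha with substrate in 0.038 M HEPES pH 7.4, 0.28 mM EGTA, 0.1% CHAPS, 5% DMSO; reaction started with 5 microM ATP (final), 60 min at room temperature. ADP formed read by ADP-Glo luminescence.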
BAZ2B block: blocks human BAZ2B. Potency, µM (highest dose often 114 µM), without a hit: at the top dose activity change, negative = inhibition, actives largely listed as inhibitors. AID 504333. AlphaScreen BAZ2B-H3K14Ac peptide displacement. Q9UIF8. actives 4.4% (n = 360,000); further: potency means the concentration at half of the fitted maximal effect; on the % scale 0 is the no-effect control and ±100 the full control effect; nearly all actives have a fitted effect of over 60% in size
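AlphaScreen displacement: compounds (up to 110uM) incubated 30 min at room temperature with a preformed 50 nM BAZ2B/50 nM biotinylated H3K14Ac peptide complex in PBS pH 7.4 with Tween-20. Donor and acceptor beads at 10 ug/mL final added, 20 min light-protected before reading.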
HP1b chromo inh: inhibitors of HP1-beta chromodomain binding to methylated histone tails; actives 0.56% (n = 390,000); P83916; Potency, µM (highest dose often 114 µM), inactives show top-dose activity change, negative = inhibition, usual class: inhibitors; AID 540317; AlphaScreen HP1-beta / biotin-H3K9me3 peptide binding; further: potency means the concentration at half of the fitted maximal effect; nearly all actives have a fitted effect of over 70% in size
Target sequence (P83916 whole entry, looked up): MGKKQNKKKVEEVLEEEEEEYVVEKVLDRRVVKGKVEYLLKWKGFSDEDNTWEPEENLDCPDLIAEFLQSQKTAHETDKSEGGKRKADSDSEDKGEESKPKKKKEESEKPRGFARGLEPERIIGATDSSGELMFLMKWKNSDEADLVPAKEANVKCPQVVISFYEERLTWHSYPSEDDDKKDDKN
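Compound inhibition of the preformed complex between 50 nM HP1-beta and 50 nM biotinylated H3K9me3 peptide was read by AlphaScreen. Buffer was PBS pH 7.4 with 0.01% Tween-20. Incubations ran 30 min at room temperature, with 10 ug/mL donor/acceptor beads.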
L3MBTL1 inh: blocks human L3MBTL1 | AlphaScreen L3MBTL1–H3K9me1 peptide binding | Q9Y468 | Potency, µM (titrated, usually from 57.1 µM), for the others: at the highest dose activity, negative = inhibition, usual class: inhibitors | actives 0.66% (n = 230,000); further: potency means the concentration at half of the fitted maximal effect; on the % scale 0 is the no-effect control and ±100 the full control effect; nearly all actives have a fitted effect of over 60% in size
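Read-out is AlphaScreen signal from streptavidin donor and nickel chelate acceptor beads (10 ug/mL final each) bridging L3MBTL1 (50 nM) and biotinylated K9-monomethylated H3(1-15) peptide (75 nM), after 30 min compound exposure at room temperature.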
* hit, by the source's call; ? = inconclusive; · = not tested or not shown; ! = a repeat was not active; [ ] = remark or other dose. An excerpt weighted towards active compounds, which were near 11% of everything screened. Unless noted, the call rests on the fitted dose curve; in most records, active means well fitted inhibition curve with a large enough effect; inconclusive means small, poorly fitted or top-dose-only effect; inactive means no such curve, though single readings can be large or run the other way.

SMILES	G9a inh	JMJD2A Tudor	PI5P4Ka inh	BAZ2B block	HP1b chromo inh	L3MBTL1 inh
CCNc1oc(-c2ccc(COc3ccc(Cl)cc3)o2)nc1C#N	-28.1%[59 µM]	-5.6%	·	-37.2%	17.8%	·
COc1ccc(NS(=O)(=O)c2cnc(N)nc2)cc1Cl	-31.4%[59 µM]	50.1µM*	·	-2.6%	30.9%[57 µM]	·
COc1ccccc1NC1=C(Cl)C(=O)N(c2ccccc2)C1=O	44.7µM*	?	-2.9	?	-27.6%	-15.2%
Cc1ccc(S(=O)(=O)NN=C2CCc3ccccc32)cc1	·	·	0.0	·	·	·
O=C(CSc1nnc(-c2ccccc2Cl)o1)N1CCCc2ccccc21	-24.9%[59 µM]	9.9%	·	16.3%	45.7%	·
CC1CCCN(C(=O)CSc2c3c(nc4cc(Cl)ccc24)CCCC3)C1 (stereo not drawn)	-33.6%[59 µM]	-7.9%	·	-1.7%	32.0%	·
CC(C(=O)Nc1ccc(N(C)C)cc1)N1C(=O)c2ccccc2S1(=O)=O (stereo not drawn)	14.1µM*	44.7µM*	-5.0	?	?	-5.0%
O=C(CNC(=O)c1cccs1)NCCN1CCC(Cc2ccccc2)CC1	12.4%[59 µM]	·	·	8.1%	·	1.4%
COc1ccc(NC(=O)CN(C)C(=O)c2cccc(S(=O)(=O)N3CCN(Cc4ccccc4)CC3)c2)cc1	17.8µM*	-22.0%	-5.0	?	11.3%	·
Cc1ccc(S(=O)(=O)N/N=C\c2cc([N+](=O)[O-])ccc2Cl)cc1	2.82µM*	-24.6%	·	-35.8%	4.6%	-2.8%
COc1ccc(-c2noc(CSc3nnc(C)n3-c3ccc(F)cc3)n2)cc1	-25.7%[59 µM]	-11.5%	·	-10.0%	22.6%	·
CCCCNC(=O)C1CCN(C/C(C)=C/c2ccccc2)CC1	?	6.31µM*	-8.4	50.1µM*	-9.4%	-5.7%
COc1ccc(CCNC(=O)Cn2nnc(-c3ccc(C(F)(F)F)cc3)n2)cc1OC	1.7%[59 µM]	-4.5%	·	-11.8%	30.8%	·
O=S(=O)(c1ccc(F)cc1)N1CCN(CC(O)COCc2ccccc2)CC1 (stereo not drawn)	·	5.62µM*	-4.0	·	?	·
CCOC(=O)c1c(NC(=O)CSc2cn(CCNC(=O)c3ccccc3OC)c3ccccc23)sc2c1CCC2	-6.2%[59 µM]	-32.8%	·	-19.8%	32.8%	·
CC(=O)N1CCN(S(=O)(=O)c2ccc(S(=O)(=O)NC3CCCCC3)cc2)CC1	50.1µM*	-14.4%	2.2	-1.8%	22.0%	·
Brc1cccc(CN2CCN(c3ncccn3)CC2)c1	10µM*	20µM*	-0.1	?	?	0.1%
CCc1ccc(OCC(O)CN2CCN(c3ccccn3)CC2)cc1 (stereo not drawn)	·	-27.5%	1.4	-7.6%	6.0%	31.7%
O=C(NCc1ccccc1Cl)c1ccc2c(c1)NC(=O)C(CS(=O)(=O)Cc1ccc(Cl)cc1)N2 (stereo not drawn)	28.2µM*	?	·	-0.4%	-5.5%	·
O=C(O)CSc1nnc(CNc2ccc(F)cc2)n1-c1ccccc1	-127.9%	-16.1%	-16.4	79.4µM*	74.1%	·
Cc1cc2c(c3oc(=O)c4ccccc4c13)CN(Cc1ccc(F)cc1)CO2	?	-21.2%	·	-9.6%	22.5%	·
CCOc1ccc(NC(=O)COC(=O)c2ccc3ncsc3c2)cc1OCC	44.7µM*	-23.4%	4.7	?	10.8%	-11.3%
CC(=O)N1Cc2[nH]c3ccccc3c2CC1C(=O)O (stereo not drawn)	·	-1.4%	2.9	?	29.8%	8.2%
CC(=O)Nc1cccc(/C(C)=N/NS(=O)(=O)c2ccc(C)cc2)c1	50.1µM*	-13.5%[11.4 µM]	0.1	-6.9%	25.7%	-3.3%
O=Nc1c(-c2c(O)[nH]c3cc(Br)ccc23)[nH]c2ccccc12	8.44µM*	3.16µM*	-75.1*	3.98µM*	3.98µM*	·
SMILES	G9a inh	JMJD2A Tudor	PI5P4Ka inh	BAZ2B block	HP1b chromo inh	L3MBTL1 inh
c1csc(CN2CCOCC2)c1	8.91µM*	2.82µM*	·	35.5µM*	?	·
O=C(/C=C/c1cccc([N+](=O)[O-])c1)N1CCN(c2ccccc2F)CC1	-10.2%[59 µM]	-17.0%[57.1 µM]	3.6	-35.2%	29.0%	-10.2%
COc1ccccc1Nc1nc(-c2ccc(F)cc2)c2c(n1)-c1ccccc1OC2	?	-1.0%	·	-1.8%	51.1%	·
COc1ccc(CCC(C)NCC(C)c2ccccc2)cc1 (stereo not drawn)	·	-10.3%	8.8	2.5%	70.4%	8.9%
CC1=CC(C)(C)[N+](C)(C)c2ccc(C)cc21	56.2µM*	?	-2.4	?	9.0%	9.6%
COc1cc(/C=C2\C(C)=C(C#N)c3nc(N)c(C#N)c(C)c32)ccc1OCC(=O)O	25.1µM*	-31.2%	-14.3	56.2µM*	5.9%	?
CSCC[C@H](NC(=O)OC(C)(C)C)c1nnc(SCC(N)=O)o1	-12.5%	-6.1%	11.4	6.3%	21.7%	5.9%
COc1cc(CCC(=O)NCc2ccc3c(c2)CCN3C(=O)c2ccc(F)cc2)cc(OC)c1OC	3.6%[59 µM]	-14.0%	·	-2.7%	40.0%	·
CCS(=O)(=O)c1ccc2oc(Nc3cc(C)cc(C)c3)nc2c1	88.8%[59 µM]	-19.7%	·	-29.8%[57.1 µM]	12.1%	-1.3%
FC(F)(F)c1ccccc1-n1c(-c2ccco2)n[nH]c1=S	15.8µM*	-29.5%	-1.2	-2.3%	49.0%	-2.6%
CC1CCN(c2ccc(NC(=O)Cc3ccccc3)cc2)CC1	·	-18.1%	-0.6	-4.1%	34.8%	0.6%
COCCNCCCOc1ccc(C(C)(C)c2ccccc2)cc1	10µM*	0.794µM*	1.8	35.5µM*	?	-2.8%
Cc1ccc(S(=O)(=O)CC(=O)Nc2nc(-c3ccccc3)cs2)cc1	25.5%[59 µM]	-23.8%	-6.2	45.3%	-1.4%	·
O=C1/C(=C/c2ccc(C(=O)O)cc2)CCC/C1=C\c1ccc(C(=O)O)cc1	-44.3%[59 µM]	-11.4%	?	3.4%	33.1%	-6.6%
COC(=O)c1ccc(NC(=O)CC2C(=O)N(c3ccccc3)C(=O)N2Cc2ccc(F)cc2)cc1 (stereo not drawn)	-34.1%[59 µM]	-11.7%	·	-7.0%	28.4%	·
C=CCNC(=O)/C(C#N)=C\c1cc(Cl)c(O)c(OCC)c1	11.2µM*	-11.0%	-58.6*	-15.1%	9.2%	-5.6%
CCOc1ccc(CCNCc2c(C(=O)O)n(Cc3ccc(C)cc3)c3cc(OC)ccc23)cc1	?	-24.2%	·	-33.7%	-17.9%	·
N#Cc1c(NC(NC(=O)c2ccco2)C(=O)c2ccccc2)sc2c1CCCC2 (stereo not drawn)	5.01µM*	50.1µM*	·	-37.0%	-26.0%	-11.2%
CCN(C(=O)COc1cccc2cccnc12)C1CCS(=O)(=O)C1 (stereo not drawn)	?	-27.5%	1.3	50.1µM*	-12.1%	-13.1%
COc1ccc(CCn2nnnc2C2(c3ccc(C)cc3)CC2)cc1	-5.0%[59 µM]	·	·	·	·	·
COc1cc(/C=N/Nc2ccccn2)cc(OC)c1O	28.2µM*	-25.4%	-2.2	-17.0%	14.6%	·
CCn1ncc(C2=NOC(C(=O)NCc3ccccc3)C2)c1C (stereo not drawn)	44.7µM*	-1.3%	·	1.3%	-7.7%	2.2%
O=C(N/N=C/c1ccc(OCc2ccc(F)cc2)cc1)c1ccccc1	24.2%	-8.2%	1.8	9.6%	25.9%	-22.8%
COc1ccc(Cl)cc1NC(=O)CSc1ccc2nnc(CCNS(=O)(=O)c3ccccc3)n2n1	4.5%[59 µM]	-3.7%	·	-2.4%	42.6%	·
Cc1occc1C(=O)NNC(=S)NC(=O)COc1ccc(Cl)cc1Cl	8.91µM*	-19.7%	?	-18.4%	?	·
